Results on 20 molecules are retold here after PubChem BioAssay (NCI).

About 79,000 compounds went through this panel and 15% of them were active in at least one assay; those are over-represented in the sample as a whole. Values without a mark were called inactive. Activity calls are given as the source filed them. No stated cut-off is given here; in the data, active means growth inhibition above about 70%; inactive means the rest.

Experiment [1] in a line: NCI Yeast Anticancer Drug Screen. Data for the rad50 strain (AID 155).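 Further: 0% = growth of vehicle-only cultures of the same strain.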 The following applies: S. cerevisiae rad50 strain growth inhibition; at 50.0 µM; stronger effect = higher value. In outline: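 Inhibition values express reduced yeast growth in compound-treated cultures relative to vehicle-treated controls.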
Experiment [2] in a line: NCI Yeast Anticancer Drug Screen. Data for the mec2-1 strain (AID 157). The following applies: S. cerevisiae mec2-1 strain, at 50.0 µM, stronger effect = higher value. In outline: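 Mutant yeast (mec2-1) grown with compound; growth inhibition relative to vehicle control reported.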
Experiment [3] is described as follows: NCI Yeast Anticancer Drug Screen. Data for the sgs1 mgt1 strain (AID 161).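 Further: 0% = growth of cultures given vehicle only.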 The following applies: S. cerevisiae sgs1 mgt1 strain, at 50.0 µM, stronger effect = higher value. The method in brief: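 Percent growth inhibition was derived by comparing compound-exposed mutant yeast with vehicle-exposed cultures. The strain carries alterations in DNA damage repair.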
The nature of experiment [4]: NCI Yeast Anticancer Drug Screen. Data for the cln2 rad14 strain (AID 165).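 Further: 0% = growth equal to vehicle treated cultures.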 The following applies: S. cerevisiae cln2 rad14 strain, at 50.0 µM, stronger effect = higher value. In outline: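 Readout is yeast growth inhibition versus vehicle-treated controls, using a strain with cln2 and rad14 alterations exposed to compound.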
A short description of experiment [5]: NCI Yeast Anticancer Drug Screen. Data for the bub3 strain (AID 167). The following applies: S. cerevisiae bub3 mutant strain, at 50.0 µM, stronger effect = higher value. In outline:
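Steps: expose the mutant yeast strain to compound; grow alongside vehicle-treated cultures; measure growth; express inhibition against the vehicle cultures.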

Experiment [6] can be described thus: NCI Yeast Anticancer Drug Screen. Data for the mlh1 rad18 strain (AID 175). The following applies: S. cerevisiae mlh1 rad18 strain growth inhibition; at 50.0 µM; stronger effect = higher value. In outline:
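Genetically defined yeast (DNA repair-deficient) exposed to compounds; growth inhibition determined relative to vehicle.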

In the case of `CC(C)c1ccc(/C=C2/CCCCC2=O)cc1`, the growth inhibition is -2.55% in experiment [1]; -15% in experiment [2]; -10.5% in experiment [3]; -68.8% in experiment [4]; -16.4% in experiment [5]; -24.9% in experiment [6].
Take `O=[N+]([O-])/C=C/c1cn(CCCCCn2cc(/C=C/[N+](=O)[O-])c3ccccc32)c2ccccc12`: the growth inhibition is -5.65% in experiment [1]; -8.65% in experiment [2]; -2.45% in experiment [3]; -7.65% in experiment [4]; 8.35% in experiment [5]; -9.8% in experiment [6].
With `NC1=Nc2cc(Cl)ccc2Sc2nc3ccccc3n21`, the growth inhibition in experiment [1] was -18.4%; in experiment [2] it was -65.4%; in experiment [3], -17.6%; in experiment [4] it was 0.55%; in experiment [5], 10.9%; in experiment [6] it was -2.8%.
Take `CC/C=C/CC(=O)NCc1ccc(O)c(OC)c1`: the growth inhibition in experiment [1] is 5.45%; in experiment [2], -1.15%; in experiment [3] it was -7.95%; in experiment [4] it was 48.3%; in experiment [5] it was -2.9%; in experiment [6] it was -16.7%.
For the molecule `CC[n+]1ccc(/C=C\c2c(Cl)cccc2Cl)cc1`, the growth inhibition in experiment [1] was -1.45%; in experiment [2], -17.6%; in experiment [3] it was 5.65%; in experiment [4], 3%; in experiment [5], 7.8%; in experiment [6], 12.1%.
In the case of `CC(C)Cn1cnc2c(SCc3ccccn3)nc(N)nc21`, the growth inhibition in experiment [1] is -6.45%; in experiment [2], -17.4%; in experiment [3], -10.2%; in experiment [4], -30.6%; in experiment [5], -48.5%; in experiment [6], -17.4%.
For the molecule `CC(C)(C#N)C(C)(C)c1cnc2ccccc2c1`, the growth inhibition was 15.2% in experiment [1]; -7.15% in experiment [2]; -9.4% in experiment [3]; -52.5% in experiment [4]; -2.25% in experiment [5]; -12.4% in experiment [6].
In the case of `CCCCNc1ccc(Cl)cc1`, the growth inhibition in experiment [1] is 0.75%; in experiment [2], -5.4%; in experiment [3] it was -16.7%; in experiment [4], -27.9%; in experiment [5] it was -15.5%; in experiment [6], -15.6%.
Regarding `O=C1c2cccc3cc([N+](=O)[O-])cc(c23)C(=O)N1CC1CCCO1` (stereo not given), the growth inhibition was 75.3% (active) in experiment [1]; 15.8% in experiment [2]; 30.6% in experiment [3]; 18.1% in experiment [4]; 26.1% in experiment [5]; 3.15% in experiment [6].
As to `CC(=O)C1CC[C@@]2(C)C(CC[C@H]3[C@@H]4CCC[C@H]([C@H](C)O)[C@@]4(C)CC[C@@H]32)C1` (stereo not given in full), the growth inhibition in experiment [1] was -16.9%; in experiment [2] it was 0.3%; in experiment [3] it was 2.9%; in experiment [4] it was 0.4%; in experiment [5] it was -5.5%; in experiment [6], -7.5%.
Regarding `COC1=CC(=O)/C(=C(O)/C=C/c2ccccc2)C(=O)C1(C)C`, the growth inhibition in experiment [1] is 3.2%; in experiment [2], -1.65%; in experiment [3] it was 16.9%; in experiment [4], -2.5%; in experiment [5], 14.6%; in experiment [6], 29.4%.
As for `CCOC(=O)C[N+]1(C)CCC(O)CC1` (stereo not given), the growth inhibition in experiment [1] was 3.15%; in experiment [2], 26.1%; in experiment [3], -2.55%; in experiment [4], -0.45%; in experiment [5] it was 16.6%; in experiment [6], 7.55%.
For the molecule `CC(C)CCCC(C)C1CCC2C3CC(=O)C4C=CCCC4(C)C3CCC12C` (stereo not given), the growth inhibition in experiment [1] was 39.1%; in experiment [2], 19.5%; in experiment [3], 27.6%; in experiment [4], 24%; in experiment [5], 2.65%; in experiment [6], 34%.
Take `O=C(Nc1cccc2ccccc12)Oc1cccc2cccnc12`: the growth inhibition was 98% (active) in experiment [1]; 96.9% (active) in experiment [2]; 97.5% (active) in experiment [3]; 94% (active) in experiment [4]; 98.5% (active) in experiment [5]; 98% (active) in experiment [6].
Turning to `CC(=O)OC1C(O[C@H]2CC[C@]34O[C@]35CC[C@]3(C)C(C6(C)CC[C@@H](C(C)(C)O)O6)[C@@H](O)CC3(C)[C@@H]5CC(OC3OC(CO)C(O)C(O)C3O)C4C2(C)C)OCC(O)C1O` (stereo not given in full), the growth inhibition is -8.4% in experiment [1]; -21.6% in experiment [2]; 2.7% in experiment [3]; 1.85% in experiment [4]; 0.7% in experiment [5]; 6.35% in experiment [6].
With `N#C/C(=C/N1C(=O)CC(=O)NC1=S)c1cccc(Cl)c1`, the growth inhibition in experiment [1] was -30.7%; in experiment [2], -14.3%; in experiment [3], -31.2%; in experiment [4], 18.2%; in experiment [5], -28.8%; in experiment [6], -48.5%.
On to `N#CCCc1c(O)ccc2ccccc12`, for which the growth inhibition in experiment [1] is 38.6%; in experiment [2] it was 0.6%; in experiment [3], 10.1%; in experiment [4] it was -59.9%; in experiment [5], 10.5%; in experiment [6], 11.6%.
`O=C(O)c1ccc(-c2c3ccc(=O)cc-3oc3cc(O)ccc23)cc1`: the growth inhibition was 18% in experiment [1]; -30.1% in experiment [2]; 6.05% in experiment [3]; 22.1% in experiment [4]; 23.9% in experiment [5]; 20.4% in experiment [6].
For the molecule `CNc1ccc(OC)cc1`, the growth inhibition in experiment [1] was -4.9%; in experiment [2], -0.9%; in experiment [3], -13.4%; in experiment [4], -1%; in experiment [5], 7.35%; in experiment [6], 3.25%.
For `Cc1cc(Br)cc(C)c1NC(=O)C(=O)CC(=O)c1sc(-n2nc(-c3ccccc3)cc2-c2ccccc2)nc1C`, the growth inhibition was 5.7% in experiment [1]; 1.75% in experiment [2]; -32.5% in experiment [3]; 28.5% in experiment [4]; 33.8% in experiment [5]; 15.7% in experiment [6].
